Screens from PubChem.
Shown is part of a subset that was picked to be rich in hits.
HT1080NT lethal: qHTS for induction of synthetic lethality in tumor cells producing 2HG: qHTS for the HT-1080-NT fibrosarcoma cell line; HT-1080-NT fibrosarcoma viability, CellTiter-Glo ATP luminescence, 48 h; Potency, µM (series often up to 46.1 µM), for the others: top-dose activity, negative = less viability, actives largely listed as cytotoxic; hit rate 1.6% among 360,000;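 also: NT is the 2HG producing partner of a matched IDH1 knockdown line; potency is read from the fitted curve at half-maximal effect; 0% = DMSO-treated cells and -100% = media-only wells without cells; nearly all actives have a fitted effect of over 55% in size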
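Viability by CellTiter-Glo luminescence after 48 h compound exposure at 37C of HT-1080-NT cells (750/well, RPMI, 5% FBS). % activity scaled between DMSO wells and medium-only wells, then curve-fitted and categorized by curve class.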
TDP1 cell CPT: qHTS for Inhibitors of human tyrosyl-DNA phosphodiesterase 1 (TDP1): qHTS in cells in presence of CPT; chicken DT40 Tdp1-/-;hTDP1 cells + 20 nM CPT, ATP luminescence, 48 h; Potency, µM (titrated, usually from 46.2 µM), inactives show at the top dose activity change, negative = growth inhibition, actives largely listed as inhibitors; hit rate 12% among 420,000; also: potency is read from the fitted curve at half-maximal effect; nearly all actives have a fitted effect of over 55% in size
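Chicken DT40 Tdp1-/- cells complemented with human TDP1, 400 cells/well, exposed to compounds plus 20 nM camptothecin for at least 48 h at 37 C; viability read as ATP content by CellTiter-Glo luminescence.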
DT40 TDP1 no CPT: qHTS for Inhibitors of human tyrosyl-DNA phosphodiesterase 1 (TDP1): qHTS in cells in absence of CPT. hit rate 15% among 420,000. AID 686978, 2013. Potency, µM (doses to about 46.2 µM), for the others: at the highest dose activity change, negative = growth inhibition, usual class: inhibitors. DT40 Tdp1-/- hTDP1 cells, no CPT, ATP luminescence, 48 h; also: potency is read from the fitted curve at half-maximal effect; nearly all actives have a fitted effect of over 55% in size
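Growth of hTDP1-complemented DT40 Tdp1-knockout cells is measured by ATP luminescence after at least 48 hr compound exposure at 37 °C, with DMSO substituting for the 20 nM CPT used in the parallel screen.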
HT1080 IDH1KD tx: qHTS for induction of synthetic lethality in tumor cells producing 2HG: qHTS for the HT-1080-IDH1KD cell line | HT-1080 IDH1 knockdown viability, ATP luminescence, 48 h | Potency, µM (doses to about 46.1 µM), without a hit: at the highest dose activity, negative = toxicity, most hits filed as cytotoxic | hit rate 2% among 360,000 | AID 686971, 2013;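 also: potency is read from the fitted curve at half-maximal effect; 0% = DMSO wells and -100% = cell-free medium wells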
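HT-1080-IDH1KD cells (IDH1 knocked down), 750/well in RPMI with 5% FBS, treated with compound 48 h at 37 degrees C. Viability by CellTiter-Glo luminescence, normalised to DMSO and no-cell wells; concentration-response curves classed.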
12-LOX inh: Primary qHTS assay for inhibitors of human arachidonate 12S-lipoxygenase (ALOX12): Round 2. Potency, µM (doses to about 108 µM), for inactives: top-dose activity change, negative = inhibition, usual class: inhibitors. hit rate 1.1% among 580,000. AID 1671190, 2021. purified 12hLO, xylenol orange hydroperoxide absorbance. Polyunsaturated fatty acid lipoxygenase ALOX12 (Homo sapiens), P18054; also: potency is read from the fitted curve at half-maximal effect
Target sequence (P18054 whole entry, looked up): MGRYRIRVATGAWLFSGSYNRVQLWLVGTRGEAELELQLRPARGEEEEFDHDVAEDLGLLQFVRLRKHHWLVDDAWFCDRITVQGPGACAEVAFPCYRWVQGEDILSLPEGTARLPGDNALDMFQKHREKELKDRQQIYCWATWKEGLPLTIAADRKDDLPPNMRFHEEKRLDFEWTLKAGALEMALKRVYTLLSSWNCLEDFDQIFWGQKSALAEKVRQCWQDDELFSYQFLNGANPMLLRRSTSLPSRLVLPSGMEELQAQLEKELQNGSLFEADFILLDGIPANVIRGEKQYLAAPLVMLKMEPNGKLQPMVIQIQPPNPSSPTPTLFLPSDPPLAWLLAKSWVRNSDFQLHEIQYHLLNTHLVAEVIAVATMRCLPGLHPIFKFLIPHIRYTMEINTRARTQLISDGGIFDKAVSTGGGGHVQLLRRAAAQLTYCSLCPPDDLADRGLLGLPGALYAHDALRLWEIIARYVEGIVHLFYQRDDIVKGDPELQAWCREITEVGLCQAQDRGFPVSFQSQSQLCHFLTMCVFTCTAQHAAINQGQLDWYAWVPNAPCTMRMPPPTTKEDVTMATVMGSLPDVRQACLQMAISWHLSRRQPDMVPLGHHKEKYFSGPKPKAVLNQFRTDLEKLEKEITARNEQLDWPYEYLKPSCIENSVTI
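Purified human 12hLO at 150 nM in 25 mM Hepes, 0.01% Triton X-100, pH 7.0, preincubated 15 min at room temperature with compound. Reaction started with 40 uM arachidonic acid, 30 min at room temperature. Hydroperoxide measured by Fe-xylenol orange, 573/405 nm absorbance ratio.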
IL1B secr inh: qHTS for Inhibitors of Inflammasome Signaling: IL-1-beta AlphaLISA Primary Screen; THP-1 LPS/ATP IL-1B secretion, AlphaLISA, 16 h; stronger effect = lower value; activity change, % at 57.5 µM; hit rate 4.7% among 360,000; AID 743279, 2014; in the data active = activity change below about -50%; inconclusive = mostly about -30% to -49%
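THP-1 cells pretreated 1 hr with compounds (up to 57.5 uM final), then stimulated with LPS (250 ng/mL final) plus ATP (1.25 mM final); secreted IL-1B measured by AlphaLISA after 16 hr, decreased signal indicating inhibition.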
* marks the source's active call; other numbers are inactive results; i = inactive; ? = inconclusive; nt = not tested or not shown; [ ] = another dose, or the depositor's remark. Unless noted, calls follow the shape of the dose curve; as a rule, active = well fitted curve in the direction sought with a large enough effect; inconclusive = small, poorly fitted or top-dose-only effect, or another doubt; inactive = no such curve, though single readings can be large; an effect the other way counts as inactive or inconclusive. Unless noted, % is scaled to controls: 0 for no effect and ±100 for the full control effect.

SMILES	HT1080NT lethal	TDP1 cell CPT	DT40 TDP1 no CPT	HT1080 IDH1KD tx	12-LOX inh	IL1B secr inh
Cc1cc(=O)c2cc(C(=O)Nc3nnc(CC(C)C)s3)ccc2[nH]1	nt	nt	nt	nt	12%	nt
CCCOc1ccc2oc(=O)c3c(c2c1)CCCN3C(=O)CN1CCN(c2ncccn2)CC1	13%	18µM*	?	18%	0%	6
COc1ccccc1-c1cn(-c2ccccc2)c(=S)[nH]1	-13%	?	21µM*	-22%	0%	8
CCc1nc(N2CCN(Cc3ccc4c(c3)OCO4)CC2)c2oc3ccccc3c2n1	?	26µM*	26µM*	?	-14%	-28
CC(C)(C)NC(=O)CC(NC(=O)c1ccccc1Cl)c1ccccc1 (centres undefined)	nt	nt	nt	nt	-5%	nt
O=C(NC1CC2CCCC(C1)N2Cc1ccco1)NC12CC3CC(CC(C3)C1)C2 (centres undefined)	-1%	21µM*	18µM*	4%	0%	-4
O=C(O)C1(Cc2nc3ccccc3s2)CCCC1	nt	nt	nt	nt	-20%	nt
COc1ccc(-n2nnnc2SCC(=O)Nc2nnc(C)s2)cc1	0%	6.3µM*	5.6µM*	1%	-29%	20
O=C1NC(=NC2CCCC2)C2(CCCN(CC3CCCCC3)C2)N1c1cccnc1 (centres undefined)	nt	nt	nt	nt	3%[6.33 µM]	nt
CC1=C(c2ccc(C)c(C)c2)S(=O)(=O)N(Cc2ccc(C(=O)NCCC(C)C)cc2)C1=O	nt	nt	nt	nt	0%	nt
COC(=O)CC1Oc2ccccc2-n2cc(-c3ccc(Cl)cc3)nc21 (centres undefined)	nt	7.3µM*	1.8µM*	nt	-11%	nt
Cc1cc(Nc2ccccc2C)nc(-n2nc(C)cc2C)n1	nt	4.6µM*	5.2µM*	nt	2%	nt
Cc1cc(Br)cn2c(Cc3ccsc3)c(-c3cccc(Cl)c3)nc12	16%	-19%	?	16%	-45%	7
COc1cc(-c2c(OC)cccc2OC)cc2c1OCCN(C(=O)CCn1nc(C)cc1C)C2	nt	-5%[9.04 µM]	-17%	nt	1%	nt
NNc1nnc(-c2ccccc2)c(-c2ccccc2)n1	?	13µM*	16µM*	?	-10%	8
COc1ccc(-c2[nH]ncc2CN2CCCN(S(=O)(=O)c3ccccc3)CCC(=O)NCC2)cc1	nt	nt	nt	nt	-5%	nt
Cc1nc(-c2ccc(S(=O)(=O)Nc3ccc(C)c(C)c3)cc2)co1	nt	nt	nt	nt	31%	nt
COc1ccc(-c2nc3cc(NC(=O)Cc4ccc(Cl)cc4)ccc3o2)cc1OC	nt	16µM*	13µM*	nt	?	nt
COc1ccccc1NS(=O)(=O)c1ccc(N/N=C/c2c(C)nn(-c3ccccc3)c2N2CCCC2)c([N+](=O)[O-])c1	-1%	?	6.5µM*	7%	-5%	-24
COc1ccc(CN([C@H](CO)CC(C)C)S(=O)(=O)N(Cc2ccccc2)[C@H](CO)CC(C)C)cc1	16µM*	?	23µM*	6.5µM*	1%	-88*
COc1cc(N)c(Cl)cc1C(=O)CCC1CCN(CCNS(C)(=O)=O)CC1	nt	-15%	-14%	nt	-13%	nt
COc1ccccc1-n1cc(-c2ccc(C)cc2)[nH]c1=S	10µM*	3.7µM*	4.1µM*	?	?	13
Clc1ccc(-c2nc(-c3ccc(Br)o3)no2)c(Cl)c1	nt	nt	nt	nt	-16%	nt
CC(C)c1ccc(/C=C2\SC(N3CCOCC3)=NC2=O)cc1	1%	?	?	-29%	114%	-65*
O=C(CCc1ncc(-c2ccccc2)o1)Nc1cc(F)cc(F)c1	nt	nt	nt	nt	3%	nt
